Experiments:
Conditions in all cases: concentration: 1 μM, replicates: in singlicate; n = 1
[1] = tested on: T1, PRKR
T1 construct: gene EIF2AK2

[2] = tested on: PRKX
[3] = tested on: PRP4
[4] = tested on: T2, PYK2
T2 construct: gene PTK2B

[5] = tested on: QSK
[6] = tested on: RAF1
[7] = tested on: RET
[8] = tested on: RIOK1
[9] = tested on: RIOK2
[10] = tested on: RIOK3
[11] = tested on: RIPK1
[12] = tested on: RIPK2
[13] = tested on: RIPK4
[14] = tested on: RIPK5
[15] = tested on: ROCK1
[16] = tested on: ROCK2
[17] = tested on: ROS1
[18] = tested on: RPS6KA4(Kin.Dom.1-N-terminal)
[19] = tested on: RPS6KA4(Kin.Dom.2-C-terminal)
[20] = tested on: RPS6KA5(Kin.Dom.1-N-terminal)
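Also: KINOMEscan kinase panel screen.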

Row | SMILES | %Inh [1] [%] | %Inh [2] [%] | %Inh [3] [%] | %Inh [4] [%] | %Inh [5] [%] | %Inh [6] [%] | %Inh [7] [%] | %Inh [8] [%] | %Inh [9] [%] | %Inh [10] [%] | %Inh [11] [%] | %Inh [12] [%] | %Inh [13] [%] | %Inh [14] [%] | %Inh [15] [%] | %Inh [16] [%] | %Inh [17] [%] | %Inh [18] [%] | %Inh [19] [%] | %Inh [20] [%]
1 | Nc1nccc2scc(-c3ccc4c(c3)CCN4C(=O)Cc3cc(F)ccc3F)c12 [GSK2587663] | 0 | 1 | 10 | 6 | 16 | 18 | 65 | 25 | 3 | 0 | 83 | 3 | 0 | 0 | 28 | 12 | 16 | 14 | 0 | 15
2 | N#Cc1ccc(Oc2ccc(Nc3ncnc4cc[nH]c34)cc2Cl)cc1 | 0 | 7 | 0 | 10 | 0 | 0 | 19 | 21 | 8 | 1 | 2 | 26 | 0 | 6 | 2 | 0 | 0 | 0 | 8 | 20
3 | Nc1nc(-c2ccc3c(N)n[nH]c3c2)cc(N2CCC[C@@H](C(=O)Nc3ccccc3)C2)n1.O=C(O)C(F)(F)F.O=C(O)C(F)(F)F [GSK2288359] | 0 | 71 | 26 | 0 | 0 | 0 | 0 | 79 | 12 | 82 | 10 | 5 | 13 | 3 |  | 61 | 0 | 0 | 0 | 0
4 | Cc1ccc(NC(=O)c2cccc(C#N)c2)cc1-c1ccc(C(=O)Nc2ccncc2)cc1 [GSK1398463] | 0 | 14 | 0 | 1 | 3 | 51 | 7 | 21 | 0 | 0 | 2 | 3 | 38 | 8 | 22 | 0 | 0 | 9 | 0 | 26
5 | C[C@@H]1CCN(C(=O)CO)C[C@@H]1N(C)c1ncnc2[nH]ccc12 | 0 | 7 | 0 | 0 | 0 | 0 | 0 | 0 | 0 | 0 | 0 | 0 | 0 | 12 | 16 | 23 | 0 | 88 | 0 | 0
6 | Clc1cccc(-c2nc(Nc3ccncc3)c3ccccc3n2)c1 [GW873004] | 0 | 12 | 50 | 4 | 0 | 46 | 0 | 40 | 0 | 46 | 25 | 10 | 0 | 0 | 0 | 0 | 20 | 51 | 1 | 32
7 | CS(=O)(=O)CCNCc1nc(-c2ccc3ncnc(Nc4ccc(OCc5cccc(F)c5)c(Cl)c4)c3c2)cs1.Cl [GW583340] | 0 | 0 | 0 | 0 | 0 | 1 | 0 | 10 | 0 | 17 | 2 | 42 | 6 | 1 | 5 | 0 | 0 | 10 | 0 | 0
8 | Fc1cccc(COc2ccc(Nc3ncnc4sc(-c5ccc[nH]5)cc34)cc2Cl)c1 [GW707818] | 3 | 4 | 25 | 0 | 0 | 18 | 14 | 22 | 0 | 40 | 34 | 31 | 0 | 16 | 27 | 21 | 8 | 10 | 0 | 99.9
9 | Cl.c1ccc(Cn2ccc3cc(Nc4ncnc5ccccc45)ccc32)cc1 [GW275568] | 0 | 17 | 0 | 0 | 0 | 20 | 15 | 20 | 0 | 0 | 26 | 54 | 21 | 32 | 1 | 0 | 14 | 4 | 0 | 6
10 | Cn1cc(-c2ccc3c(c2)CCN3C(=O)Cc2cccc(C(F)(F)F)c2)c2c(N)ncnc21 [GSK2606414] | 0 | 16 | 9 | 0 | 0 | 14 | 78 | 28 | 18 | 0 | 75 | 1 | 3 | 9 | 4 | 13 | 0 | 16 | 0 | 25
11 | CSc1nn2c(=O)cc(N3CCOCC3)nc2n1Cc1cccc(Cl)c1Cl [GSK2347225] | 0 | 23 | 0 | 31 | 8 | 6 | 11 | 34 | 28 | 19 | 0 | 20 | 7 | 0 | 15 | 0 | 46 | 17 | 0 | 11
12 | O=c1cc(N2CCOCC2)nc2n(Cc3cccc(Cl)c3)ccn12 [GSK2296823] | 0 | 33 | 4 | 4 | 0 | 6 | 87 | 17 | 10 | 0 | 0 | 0 | 19 | 0 | 0 | 0 | 0 | 6 | 0 | 10
13 | CSc1ccc(NC2=C(c3ccccc3Cl)C(=O)NC2=O)cc1 [SB-342411] | 0 | 0 | 0 | 0 | 8 | 15 | 14 | 16 | 0 | 0 | 0 | 32 | 6 | 0 | 0 | 0 | 0 | 0 | 0 | 5
14 | Fc1cccc(COc2ccc(Nc3ncnc4nn5ccccc5c34)cc2Cl)c1 [GW689066] | 0 | 2 | 0 | 0 | 0 | 4 | 0 | 20 | 0 | 0 | 0 | 0 | 0 | 0 | 40 | 33 | 1 | 17 | 0 | 0
15 | Cc1ccc(O)cc1Nc1cc(C(F)(F)F)nc2ccc(-c3ccncc3)cc12 [GW630823] | 0 | 8 | 0 | 17 | 0 | 0 | 9 | 14 | 0 | 13 | 13 | 17 | 0 | 15 | 0 | 0 | 5 | 8 | 0 | 0
16 | Cc1cc(N2CCC(NS(=O)(=O)c3ccc(F)cc3)CC2)nc(Nc2cccc(C#N)c2)n1.O=C(O)C(F)(F)F [GSK1653537] | 0 | 0 | 3 | 37 | 9 | 0 | 29 | 45 | 0 | 25 | 57 | 0 | 4 | 0 | 0 | 0 | 7 | 0 | 0 | 28
17 | CC(=O)Nc1n[nH]c2ncc(-c3ccccc3)cc12 [SB-548492] | 8 | 0 | 1 | 12 | 21 | 0 | 0 | 38 | 17 | 31 | 8 | 0 | 24 | 33 | 3 | 1 | 22 | 9 | 17 | 3
18 | O=C(NCCCN1CCCC1=O)c1cnc(NCc2cc(Cl)ccc2Cl)nc1NC1CCNCC1 | 0 | 0 | 2 | 0 | 0 | 0 | 8 | 0 | 0 | 8 | 0 | 0 | 0 | 0 | 0 | 0 | 0 | 15 | 0 | 0
19 | NC(=O)c1sc(-n2cnc3ccccc32)cc1OCc1ccccc1F [GSK1024306] | 0 | 3 | 2 | 40 | 0 | 0 | 24 | 77 | 79 | 65 | 0 | 13 | 0 | 0 | 85 | 86 | 4 | 17 | 0 | 17
20 | Nc1nc(-c2cccnc2)c(-c2ccnc3ccccc23)s1 [GW684083] | 0 | 31 | 19 | 16 | 5 | 11 | 0 | 30 | 38 | 0 | 0 | 10 | 0 | 2 | 44 | 32 | 25 | 0 | 0 | 26
21 | Cl.c1ccc(Cn2ncc3cc(Nc4ncnc5ccccc45)ccc32)cc1 [GW273749] | 0 | 4 | 15 | 0 | 10 | 16 | 13 | 39 | 0 | 19 | 7 | 74 | 8 | 6 | 12 | 21 | 10 | 3 | 0 | 8

Reference: PMC5540273 (PLoS ONE, 2017)
